Whole data set: some 33,000 sequences, median “E-score (-0.5 to 0.5)” near -0.013, cut for the highest 2% near 0.3. The entries come from a sample that favours the highest values as a whole.
Each sequence was assayed against T1, Msn1 (UniProt P22148) (assay: PBM E-score (8-mer binding enrichment) (E-score (-0.5 to 0.5)); higher = stronger / more preferred TF binding). Settings: protein concentration: 200 nM; construct: GST-full length.
T1 sequence: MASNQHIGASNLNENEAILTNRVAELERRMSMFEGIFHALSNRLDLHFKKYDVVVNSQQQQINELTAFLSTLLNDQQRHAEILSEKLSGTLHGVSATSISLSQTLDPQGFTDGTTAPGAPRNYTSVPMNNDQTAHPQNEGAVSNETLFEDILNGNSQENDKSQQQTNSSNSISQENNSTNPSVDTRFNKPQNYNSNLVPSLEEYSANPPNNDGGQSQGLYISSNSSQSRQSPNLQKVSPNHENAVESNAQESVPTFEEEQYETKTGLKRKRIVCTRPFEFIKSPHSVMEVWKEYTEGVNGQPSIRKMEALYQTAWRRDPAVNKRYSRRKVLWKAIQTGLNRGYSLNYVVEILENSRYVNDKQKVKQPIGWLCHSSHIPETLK
Description: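 Universal 'all 10-mer' protein binding microarrays (Agilent AMADID 015681) probed with GST-tagged S. cerevisiae TFs (full-length or DBD) made by in vitro transcription/translation (PURExpress), about 100-200 nM. Bound TF was detected with fluorescent anti-GST. Each ungapped 8-mer (which stands for itself and its reverse complement) is scored by the PBM enrichment score (E-score), a modified Wilcoxon-Mann-Whitney statistic from -0.5 to +0.5, computed with the Universal PBM Analysis Suite. Scale: above 0.35 generally sequence-specific binding.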

Row | Sequence | PBM E-score
1 | CTTGTCTC | 0.319
2 | CTTACTGC | -0.143
3 | AGGTGCCC | -0.275
4 | AAAACAAT | 0.127
5 | CGACTTCA | 0.0948
6 | ACAGACAT | 0.399
7 | TAACAACA | 0.0839
8 | CTTTATGA | 0.0103
9 | CGTGGCAC | 0.0166
10 | GAAGGATA | -0.142
11 | AATTAATA | 0.352
12 | AGGTCCTG | 0.0441
13 | GGCAAACC | -0.244
14 | ATCTCCGC | -0.208
15 | AAAGCGAT | 0.00359
16 | GGGGTGCA | -0.0694
17 | ACAGGTGG | -0.0714
18 | ACGACACA | 0.172
19 | TGCAGACA | 0.33
20 | ACTGTCCC | 0.127
21 | GTACGACA | 0.345
22 | ATCCGACA | 0.128
23 | GTTCGAGA | 0.11
24 | CGAGGAGA | -0.141
25 | ATGTGCTC | 0.0447

Row | Sequence | PBM E-score
26 | ATAAAATC | 0.0924
27 | CAACAAAA | 0.0735
28 | ATTTGTTA | 0.087
29 | TGGACACA | 0.427
30 | AAAGGACA | 0.445
31 | CCGCCAGG | -0.117
32 | CAGAGGAC | 0.0901
33 | CAATGTCC | 0.47
34 | AAGTCGGA | 0.158
35 | AGTCAGGC | 0.0431
36 | CGGACAGC | 0.182
37 | AAAGTCCG | 0.342
38 | AGTGGACG | 0.212
39 | GTGACACA | 0.286
40 | GATACAAA | 0.313
41 | GTAAGGAC | 0.268
42 | ATCTTGTC | 0.246
43 | AGACACAT | 0.197
44 | CCCGAGAA | 0.0155
45 | CATGCAGA | -0.0066
46 | AAATCTGT | 0.138
47 | CGATTGTC | 0.348
48 | TCAGTTCA | -0.039
49 | TCTGACAA | 0.198
50 | GTGAGACA | 0.315

Row | Sequence | PBM E-score
51 | GACAAACC | 0.445
52 | GACAAAGA | 0.404
53 | ATTAGGGA | 0.0137
54 | ATCACAGC | 0.053
55 | GGACATCA | 0.396
56 | ACTGTCCG | 0.183
57 | ATGTCCGC | 0.44
58 | CGACATCC | 0.0825
59 | AAAACCAG | 0.152
60 | CATATTAA | 0.32
61 | CTAAATGC | 0.035
62 | GTACATTA | 0.278
63 | GACAATTA | 0.426
64 | ATGTACTA | 0.233
65 | CGGGCAGC | -0.122
66 | GCAGACAA | 0.341
67 | GACATGAA | 0.308
68 | CGCTAACC | -0.084
69 | ACGAGACA | 0.275
70 | AACGGACG | 0.0165
71 | ACAGGACT | -0.0485
72 | CGAAACCG | 0.0338
73 | ATAAGACA | 0.264
74 | CATCAGAA | 0.00838
75 | AGCGGACG | 0.0534

Row | Sequence | PBM E-score
76 | GCATTGAA | -0.0579
77 | CACGGACG | 0.175
78 | GGATGTTA | -0.0664
79 | AATTAGTC | 0.272
80 | AAGACAAG | 0.343
81 | GACAAGTA | 0.369
82 | GCAAATAC | 0.0266
83 | CTACCAAA | -0.0795
84 | CGACATTA | 0.386
85 | AACGAGTC | -0.0621
86 | CGATGACG | -0.158
87 | AGGTACAG | 0.00868
88 | AAGTATGC | -0.0157
89 | GATGACAC | 0.06
90 | TTGTACAA | 0.337
91 | CATGTCAG | 0.208
92 | CTACGACA | 0.311
93 | GTAGCGCA | -0.107
94 | ACCGATGC | -0.136
95 | AAACATAC | -0.0227
96 | CGGGGCCA | -0.157
97 | ATATGACC | -0.0751
98 | ACTTGTCA | 0.369
99 | GTGTACAA | 0.32
100 | AAACATTG | -0.00791

Row | Sequence | PBM E-score
101 | CAGGTGAA | 0.0265
102 | CGCAATAA | 0.212
103 | CGGACGAC | -0.0607
104 | GCCTGACC | -0.234
105 | GAAGTCCC | -0.0665
106 | CCTGTCCC | 0.282
107 | CGCCTCTA | -0.0484
108 | ATATGAGA | 0.0596
109 | CTGCAAGC | -0.17
110 | CATGGACC | -0.0789
111 | AGTGTCAT | 0.112
112 | ATCCTAAA | -0.0285
113 | GAATTGTA | 0.151
114 | ACAGACGA | 0.153
115 | AAATTTAA | 0.238
116 | CAGAAAGC | -0.0396
117 | CGACAATA | 0.334
118 | AGCATGTG | -0.0619
119 | ACTGGACC | -0.137
120 | CGTAGACC | -0.151
121 | AGCGCAGC | -0.115
122 | CGCGGTGC | -0.123
123 | CGACATAA | 0.286
124 | TGAGGCCA | -0.117
125 | CGAGACAG | -0.00132

Row | Sequence | PBM E-score
126 | GACATGGC | 0.276
127 | TAGACAGA | 0.177
128 | CAACGACG | -0.0172
129 | CCGTGACA | 0.164
130 | CATTACGG | 0.0771
131 | GCTCTGCC | -0.281
132 | CGTAGCAC | -0.0105
133 | AAAATTTG | 0.16
134 | GGGAGCGA | -0.219
135 | GTTGGACA | 0.437
136 | AGGCGTAG | -0.189
137 | CGAGGTAG | -0.251
138 | ACGCAAGC | -0.0684
139 | AATAACTC | 0.00363
140 | CGCCAGCG | -0.278
141 | CTTGGGTC | -0.123
142 | CGTACCAA | 0.182
143 | AACGTCAG | -0.248
144 | ACGGACGA | 0.0949
145 | TGTCCTAA | 0.487
146 | ATCTGTCC | 0.387
147 | ATCCGGAC | 0.297
148 | CTGGAAGC | -0.225
149 | GTCAGACA | 0.323
150 | ACATTTGA | 0.311

Row | Sequence | PBM E-score
151 | ACAAGGAA | 0.178
152 | GCCCATGA | -0.081
153 | ATTCGCTG | 0.00671
154 | GCGTATCC | -0.037
155 | AACAAGTA | -0.0396
156 | GAATTGGC | -0.278
157 | TCCTTCGA | 0.11
158 | AAGCGCTA | -0.0275
159 | AGCCTCCG | -0.213
160 | AAGAGGGT | -0.12
161 | CGACGACA | 0.17
162 | ATCTATCC | -0.0249
163 | ACATACCG | 0.114
164 | CGGCCGAC | 0.194
165 | GAACCGCA | 0.0554
166 | ATCGACCC | -0.11
167 | ACAAAAGG | 0.229
168 | AATGTGTC | 0.3
169 | CGGTAGTC | -0.00298
170 | GCCCGTCA | -0.234
171 | CAATGTCG | 0.323
172 | AATGTCTG | 0.436
173 | ACAGACAC | 0.288
174 | CCAGGTGC | -0.205
